Hits are enriched below; roughly 4.1% of the tested compounds scored in any of these assays.
AmpC inh no detg – blocks E. coli AmpC beta-lactamase in detergent-free assay | hit rate 0.52% among 330,000 | Potency, µM (top dose mostly 57.1 µM), without a hit: top-dose activity change, negative = inhibition, usual class: inhibitors | AmpC nitrocefin hydrolysis, absorbance 480 nm, 0.0001% Triton | AID 485341 | P00811;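 also: plate controls were no compound for no effect and no enzyme for full effect; nearly all actives have a fitted effect of over 20% in size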
Target sequence (P00811 whole entry, looked up): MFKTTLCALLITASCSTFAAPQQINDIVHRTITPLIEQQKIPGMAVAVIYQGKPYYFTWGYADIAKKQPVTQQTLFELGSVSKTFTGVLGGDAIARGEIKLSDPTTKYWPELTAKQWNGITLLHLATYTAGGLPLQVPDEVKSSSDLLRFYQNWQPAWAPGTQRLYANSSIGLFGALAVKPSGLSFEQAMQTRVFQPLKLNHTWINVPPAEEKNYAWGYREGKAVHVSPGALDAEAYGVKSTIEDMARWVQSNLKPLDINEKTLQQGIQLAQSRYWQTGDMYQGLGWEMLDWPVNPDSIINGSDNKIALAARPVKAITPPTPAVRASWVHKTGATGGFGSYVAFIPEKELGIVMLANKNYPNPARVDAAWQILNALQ
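AmpC (5.3 nM in the dispensed reagent) in 20 mM phosphate pH 7.0 with 0.01% (detergent screen) or 0.0001% Triton X-100 was preincubated with compounds for 15 min at room temperature. Nitrocefin was then added from an 800 uM solution, and hydrolysis was followed at 480 nm.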
AMA1-RON2 inh – disrupts binding of P. falciparum AMA1 to RON2 | AlphaScreen AMA1-biotinylated RON2 peptide binding | Potency, µM (highest dose often 58.2 µM), without a hit: at the highest dose activity change, negative = inhibition, most hits filed as inhibitors | hit rate 0.2% among 360,000 | AID 720542;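 also: 0% = vehicle wells and -100% = peptide control; nearly all actives have a fitted effect of over 45% in size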
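AMA1 (3D7) with his tag at 25 nM final met compounds first, then biotinylated RON2 peptide at 25 nM; detection used donor plus acceptor beads, 10 µg/mL apiece, read by AlphaScreen after 30 min at room temperature.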
Sm TGR block – inhibitors of Schistosoma mansoni thioredoxin glutathione reductase | Q962Y6 | purified TGR, DTNB reduction, TNB absorbance 405 nm | Potency, µM (titrated, usually from 114 µM), for the others: at the highest dose activity change, negative = inhibition, hits mostly inhibitors | hit rate 3% among 360,000 | AID 485364; also: nearly all actives have a fitted effect of over 60% in size
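First, TGR (20 nM dispensed) and NADPH were mixed with compound. Second, a 15 min room-temperature incubation followed. Third, further NADPH and then DTNB were added to start the reaction. Finally, TNB absorbance was monitored kinetically.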
AmpC detergent – blocks E. coli AmpC beta-lactamase in detergent assay; P00811; AID 485294; Potency, µM (series often up to 114 µM), without a hit: top-dose activity change, negative = inhibition, usual class: inhibitors; hit rate 0.041% among 370,000; AmpC hydrolysis of nitrocefin, absorbance 480 nm, 0.01% Triton;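 also: 0% = no-compound wells and -100% = no-enzyme wells; nearly all actives have a fitted effect of over 25% in size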
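AmpC (5.3 nM in the dispensed reagent) in 20 mM phosphate pH 7.0 with 0.01% (detergent screen) or 0.0001% Triton X-100 was preincubated with compounds for 15 min at room temperature. Nitrocefin was then added from an 800 uM solution, and hydrolysis was followed at 480 nm.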
FMDV antiviral – antivirals against foot and mouth disease virus | FMDV antiviral cell-based qHTS | Potency, µM (series often up to 57.9 µM), for inactives: top-dose activity change, negative = inhibition, most hits filed as inhibitors | hit rate 1.2% among 410,000 | AID 1159524; calls by dose curve; tested in HEK293T cells; also: read-out not given here; nearly all actives have a fitted effect of over 45% in size
The depositor's hits bear a star; ? = inconclusive; · = no result given; [ ] = another dose, or the depositor's remark. Unless noted, calls follow the shape of the dose curve; as a rule, active = well fitted curve in the direction sought with a large enough effect; inconclusive = small, poorly fitted or top-dose-only effect, or another doubt; inactive = no such curve, though single readings can be large; an effect the other way counts as inactive or inconclusive. Unless noted, % is scaled to controls: 0 for no effect and ±100 for the full control effect; potency is read from the fitted curve at half-maximal effect.

SMILES | AmpC inh no detg | AMA1-RON2 inh | Sm TGR block | AmpC detergent | FMDV antiviral
COc1ccc(C(C2C(=O)CC(C)(C)CC2=O)C2C(=O)CC(C)(C)CC2=O)cc1COCC(F)(F)F | -13% | 6% | 40µM* | -12% | -11%
COc1ccc(-c2cc(C(=O)NC(Cc3cc4ccccc4[nH]3)C(=O)O)c(C)o2)cc1OC (centres undefined) | -13% | 1% | ? | 4% | 21%
CCOc1ccccc1NC(=O)COC(=O)c1cn(CC)c2nc(C)ccc2c1=O | · | · | 0% | 30% | 0%
CCCCCc1c2c(cc(O)c1C(=O)O)OC(=O)c1cc(C(=O)CCCC)c(OC)cc1O2 | -29% | 5% | · | · | ?
CC(C)(CNC(=O)c1cnn(-c2ncc3c(n2)-c2ccccc2CCC3)c1C1CC1)N1CCOCC1 | · | · | · | · | -4%
CC1=C/C(=N\Nc2ccccc2[N+](=O)[O-])CC(C)(C)C1 | -29% | 3.5µM* | -9% | -7% | -19%
CCOC(=O)CSc1nc(Nc2ccc3c(c2)OCO3)c2ccccc2n1 | -35% | -4% | 5% | -7% | ?
COCC(=O)Nc1cc(C(=O)N2CCCCC2c2nccn2C)cc2nc(-c3ccccc3)n(C)c12 (centres undefined) | · | · | · | · | 4%
CC(=O)c1cccc(NC(=O)c2cc(-c3ccco3)nc3ccccc23)c1 | -28% | -13% | 25µM* | 3% | -12%
CCCC(=O)N1CCN(c2ccc(NC(=O)c3cc4ccccc4o3)cc2Cl)CC1 | 78% | 0% | 0% | ? | 4.5µM*
O=C1CCCC2=C1C(c1ccc(O)c(O)c1)Nc1ccc3ncccc3c12 (centres undefined) | -26% | -20% | 20µM* | -12% | 15%
O=C(Nc1ccccc1Cl)c1cc(C2CCCCN2C(=O)c2ccccc2)on1 (centres undefined) | · | -14% | · | · | -6%
O=[N+]([O-])/C(=C\Nc1ccc(F)cc1F)S(=O)(=O)c1ccccc1 | -16% | 14% | 10µM* | ? | -4%
Cc1ccc2c(CN3CC(C)CC(C)C3)cc(=O)oc2c1 (centres undefined) | -19% | -3% | 89µM* | 2% | 3%
COc1ccccc1-c1c(C(F)(F)F)oc2cc(OS(C)(=O)=O)ccc2c1=O | 48% | 0% | -2% | ? | 32µM*
O=C(N/N=C/c1ccc(Sc2ccccn2)o1)c1cc2ccccc2cc1O | 18µM* | 55% | -1% | 1% | 34%
CN(C)C(=O)c1ccc(NC(=O)c2ccc(-c3ccc(Cl)cc3)o2)cc1 | 91% | -4% | 32µM* | -3% | -3%
O=C(CCn1cccc1)Nc1cccc(F)c1 | -10% | -9% | 35µM* | -3% | 2%
Cc1cc(-c2ccnc(-n3ncc(C(=O)NCCc4cccnc4)c3C)n2)c(C)s1 | · | · | · | · | -3%
COc1ccc2ccccc2c1CN(C)Cc1ccccc1 | -7% | -2% | -26% | ? | -14%
CC(=O)c1ccc(NC(=S)N2C(C)CCCC2C)cc1 (centres undefined) | -1% | · | 35µM* | -3% | ·
O=[N+]([O-])c1ccc2c(c1)S(=O)(=O)C=C2 | · | · | · | · | 32µM*
O=C(CC1Sc2ncnn2C1=O)Nc1ccccc1 (centres undefined) | -28% | 0% | 0.5µM* | ? | -3%
C/C=C/c1cc(CN2CCN(c3ccc(OC)cc3)CC2)c(O)c(OC)c1 | 82% | 22µM* | ? | 2% | ?
Cc1cccc(C)c1NC(=O)Cn1cc(C(=O)C2CC2)c2ccccc21 | · | · | 4% | 23% | 0%
SMILES | AmpC inh no detg | AMA1-RON2 inh | Sm TGR block | AmpC detergent | FMDV antiviral
COc1ccc(NC(=O)c2c(N)no[n+]2[O-])cc1 | -9% | -8% | -14% | -8% | 44%
CCOc1ccc(NC(=O)c2nn(C)c3c2COc2ccccc2-3)cc1 | · | · | 7.9µM* | 19% | 13%
Cc1ccc(S(=O)(=O)Cn2nnnc2C(C(C)C)N2CCN(Cc3ccco3)CC2)cc1 (centres undefined) | 38% | 4% | 3% | ? | -16%
CCOc1ccc(-n2nc3ccc(NC(=O)COc4ccccc4C)cc3n2)cc1 | · | · | 0% | -1% | -10%
Oc1c(Br)cc(C=Nc2ccc3nc(-c4ccccc4)[nH]c3c2)c(O)c1Br | -36% | 41% | 18µM* | 4% | -13%
CC(C)Oc1ccc(C2C(C#N)=C(N)Oc3c2oc(CO)cc3=O)cc1 (centres undefined) | -24% | 25% | -8% | 11% | -1%

Screening results from PubChem.
